GLD-1 TGE inh = GLD-1-TGE RNA interaction inhibition (C. elegans); Q17339; purified GLD-1 + fluorescein TGE RNA, fluorescence polarization; inhibition, % at 5.96 µM; 0.44% of 320,000 active; AID 2280;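 active means percent inhibition above a per-plate cutoff, the plate mean of test compounds plus 3 SD, cut at about 30% in these data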
IDE cell inh = inhibits human insulin-degrading enzyme in HEK cells; 0.41% of 320,000 active; inhibition, % at 5.59 µM; FAbetaB cleavage, fluorescence polarization;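 active means percent inhibition above the average of all tested compounds plus 3 SD, set per screening campaign, cut at about 16% in these data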;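 further: IDE supplied by intact live HEK cells; FP after avidin binding of uncleaved biotin substrate so inhibition keeps polarization high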
MEX-5 binding = C. elegans MEX-5 TCR-2 RNA binding activity. Q9XUB2. MEX-5/FITC-TCR2 RNA binding, fluorescence polarization; active compounds read low. activity score (negative = inhibition of binding), % at 10 µM. 0.38% of 300,000 active. AID 1832;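 active means inhibition past about -25% in most replicates, and total fluorescence under double the plate's negative control median, limit read from the data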
Target sequence (Q9XUB2 whole entry, looked up): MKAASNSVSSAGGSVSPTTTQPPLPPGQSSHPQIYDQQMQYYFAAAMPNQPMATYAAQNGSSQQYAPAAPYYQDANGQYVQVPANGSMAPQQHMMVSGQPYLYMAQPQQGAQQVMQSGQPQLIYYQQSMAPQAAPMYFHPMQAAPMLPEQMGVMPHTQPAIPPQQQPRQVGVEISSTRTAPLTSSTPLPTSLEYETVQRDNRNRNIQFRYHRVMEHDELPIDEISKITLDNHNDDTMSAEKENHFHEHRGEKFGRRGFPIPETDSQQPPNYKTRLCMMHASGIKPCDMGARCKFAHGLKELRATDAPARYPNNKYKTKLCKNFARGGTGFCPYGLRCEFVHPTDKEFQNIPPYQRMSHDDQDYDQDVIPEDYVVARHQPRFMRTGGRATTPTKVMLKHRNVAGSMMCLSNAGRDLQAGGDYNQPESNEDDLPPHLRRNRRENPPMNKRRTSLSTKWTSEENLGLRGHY
MCL1 BIM primary = MCL1-BIM-BH3 interaction inhibition (human); 0.68% of 320,000 active; inhibition, % at 10.9 µM; GST-MCL1 / FITC-Bim-BH3 fluorescence polarization;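 active means inhibition above the mean inhibition of all tested compounds plus 3 SD, set per campaign, cut at about 40% in these data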;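 further: higher means more loss of mP so more displacement of Bim peptide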
BCLXL inh = blocks human Bcl-xL binding to Bim BH3 peptide; Q07817; GST-Bcl-xL / FITC-Bim BH3 peptide fluorescence polarization; inhibition, % at 10.9 µM; 0.7% of 320,000 active; AID 2129;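 active means inhibition above the mean of all tested compounds plus 3 SD, cutoff set per campaign, cut at about 30% in these data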;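 further: inhibitors lower millipolarization by displacing the labeled peptide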
Target sequence (Q07817 whole entry, looked up): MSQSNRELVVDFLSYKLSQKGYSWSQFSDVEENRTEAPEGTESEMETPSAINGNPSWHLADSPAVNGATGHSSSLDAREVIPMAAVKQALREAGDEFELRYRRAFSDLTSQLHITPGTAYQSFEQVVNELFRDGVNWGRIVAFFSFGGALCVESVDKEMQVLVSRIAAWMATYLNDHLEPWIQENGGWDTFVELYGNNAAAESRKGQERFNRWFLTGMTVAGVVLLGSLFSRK
IDE cell activ = activators of human insulin-degrading enzyme in cells; P14735; HEK cells, FAbeta-B cleavage, fluorescence polarization; 0% vehicle, 100% cell-free pure enzyme wells; activation, % at 5.96 µM; 0.073% of 340,000 active;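 active means activation above the mean of all tested compounds plus 3 SD, set per screening campaign, cut at about 17% in these data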
BCLXL inh confirm = Bcl-xL (human) inhibition, MCL1 counter-screen confirmation; shares compounds with MCL1 BIM primary; GST-Bcl-xL / FITC-Bim BH3 peptide FP binding; inhibition, % at 10.9 µM; 54% of 1,700 active; AID 2166;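 active means inhibition above a cutoff equal to the mean inhibition of all tested compounds plus 3 SD, cut at about 30% in these data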
MCL1 inh confirm = confirmation of human MCL1 and BIM-BH3 interaction inhibitors. shares compounds with MCL1 BIM primary. inhibition, % at 10.9 µM. GST-MCL1 / FITC-Bim-BH3 fluorescence polarization. 61% of 1,700 active;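 active means inhibition above the average of all tested compounds plus 3 SD, cut at about 40% in these data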
Large screens that a line does not name were inactive (follow-up assays come after a bar, where shown). In the library only some 1.5% were active in any assay of this set; here they are far more common.

CCCn1nc([N+](=O)[O-])c(C(C#N)c2nc3ccccc3o2)c(Cl)c1=O (stereo not given)	none
N#CC1=C(N)C(C#N)(C#N)[C@H](c2ccoc2)[C@H]2CN(Cc3ccccc3)CC=C12	GLD-1 TGE inh 74.8, MEX-5 binding -46.2, MCL1 BIM primary 125.2, BCLXL inh 114.1 | BCLXL inh confirm 106.2 | MCL1 inh confirm 119.8
C=CCNC(=O)C(C#N)c1nc2ccccc2nc1N1CCCCCC1 (stereo not given)	GLD-1 TGE inh 57.4, MCL1 BIM primary 70.6, BCLXL inh 73.9 | BCLXL inh confirm 31.8 | MCL1 inh confirm inactive
Cc1ccccc1NC(=S)Nc1ccc2[nH]c(=O)[nH]c2c1	none (no result: MEX-5 binding)
O=C(Cn1cnc2sc(-c3ccccc3)cc2c1=O)NCc1ccco1	MCL1 BIM primary 61.5 (no result: MEX-5 binding) | BCLXL inh confirm inactive | MCL1 inh confirm 62.0
O=C(C[C@@H]1C/C=C\CC[C@H](Cc2ccc(F)cc2)C(=O)OC[C@@H]2CCCN2C1=O)NCCO	none (no result: MEX-5 binding, MCL1 BIM primary, BCLXL inh)
N#Cc1c(SCC(=O)Nc2nc3ccccc3s2)sc2c(O)cc(=O)[nH]c12	MCL1 BIM primary 57.3, BCLXL inh 30.6 (no result: MEX-5 binding) | BCLXL inh confirm inactive | MCL1 inh confirm 71.6
CCOc1cccc(=O)c2c(C)n(-c3ccc(C(=O)O)cc3)c(C)c12	MEX-5 binding -35.7, MCL1 BIM primary 86.2, BCLXL inh 59.1 | BCLXL inh confirm 36.0 | MCL1 inh confirm 53.3
CCCCN(C(=O)c1cccc(-n2cccc2)c1)c1c(N)n(Cc2ccccc2)c(=O)[nH]c1=O	MCL1 BIM primary 78 | BCLXL inh confirm inactive | MCL1 inh confirm inactive
Cn1c(=O)c2c(nc(NN=C3CCCC3)n2C)n(C)c1=O	none
O=C(O)COc1ccccc1/C=N/NC(=O)c1cccc(S(=O)(=O)N2CCOCC2)c1	none
CC(=O)c1ccc(S(=O)(=O)Nc2ccccc2C(=O)NC2CC2)cc1	none (no result: MEX-5 binding)
CC1=NN(c2cccc(C(=O)O)c2)C(=O)/C1=C\C=C\c1ccco1	MEX-5 binding -26.8, MCL1 BIM primary 80.8 | BCLXL inh confirm 30.3 | MCL1 inh confirm 68.5
COc1ccc(Cl)cc1NC(=O)N1CCC(C)CC1	none
Cn1cc(CN2CCC(C(=O)Nc3cccc(-c4cccc(F)c4)c3)CC2)cn1	MCL1 BIM primary 82 | BCLXL inh confirm inactive | MCL1 inh confirm inactive
c1csc(C2Nc3cccc4cccc(c34)N2)c1	MCL1 BIM primary 62.0, BCLXL inh 60.5 | BCLXL inh confirm inactive | MCL1 inh confirm inactive
Cc1c2ccccc2nc2c(F)c(NC(C)C)c(F)c(F)c12	GLD-1 TGE inh 119.2, MEX-5 binding -33.5, MCL1 BIM primary 139.0, BCLXL inh 122.3 | BCLXL inh confirm 130.9 | MCL1 inh confirm 150.6
N#Cc1c(SCC(=O)Nc2ccc(Cl)cc2Cl)sc2c(O)cc(=O)[nH]c12	none
Cc1ccc2c(c1)c(=O)c1c3n2CCN(C(=O)CCl)C3CC1 (stereo not given)	MCL1 BIM primary 54.8, BCLXL inh 48.5 | BCLXL inh confirm 30.4 | MCL1 inh confirm 43.8
Cc1ccc2c(c1)c1nc3ccccc3nc1n2C	MCL1 BIM primary 76, BCLXL inh 58 | BCLXL inh confirm 84 | MCL1 inh confirm 136
N#C/C(=C\c1ccc(-c2ccc(F)cc2)o1)C(=O)Nc1nc(-c2cccs2)cs1	MCL1 BIM primary 41.4 | BCLXL inh confirm 45.4 | MCL1 inh confirm 73.1
Nc1ncc(N=Nc2cc(C(=O)O)ccc2Cl)s1	MCL1 BIM primary 44.9 (no result: MEX-5 binding) | BCLXL inh confirm 36.1 | MCL1 inh confirm 82.1
COc1cccc(NC(=O)CN(C)C(=O)c2cc(CN3C(=O)c4ccccc4C3=O)ccc2OC)c1	none (no result: GLD-1 TGE inh, IDE cell inh, MEX-5 binding, MCL1 BIM primary, BCLXL inh)
ClCc1nc2ccccc2n1Cc1ccccc1	GLD-1 TGE inh 56.8, MEX-5 binding -66.4, MCL1 BIM primary 159.7, BCLXL inh 129.0 | BCLXL inh confirm 53.9 | MCL1 inh confirm 79.0
CC1CC(=O)c2c(cc3c(-c4c(O)cc(O)c5c(O)c6c(cc45)OC(C)CC6=O)c(O)cc(O)c3c2O)O1 (stereo not given)	MEX-5 binding -34.8, MCL1 BIM primary 76.0, BCLXL inh 44.4, IDE cell activ 25.3 | BCLXL inh confirm inactive | MCL1 inh confirm inactive
c1ccc(C2Nc3cccc4cccc(c34)N2)cc1	MCL1 BIM primary 51.8, BCLXL inh 38.6 | BCLXL inh confirm 40.1 | MCL1 inh confirm 55.0
COc1ccc(NS(=O)(=O)c2cccc(C(=O)Nc3cccc(C(=O)O)c3)c2)cc1	MCL1 BIM primary 68 | BCLXL inh confirm inactive | MCL1 inh confirm inactive
N=c1c(S(=O)(=O)c2ccc(Cl)cc2)cc2c(=O)n3ccccc3nc2n1CCN1CCOCC1	none
CCCCNC(=O)CCn1c(=O)c2ccccc2n(Cc2ccc(F)cc2)c1=O	none
N#Cc1c(SCC(=O)Nc2nc3ccc(Br)cc3s2)sc2c(O)cc(=O)[nH]c12	MCL1 BIM primary 47.8 | BCLXL inh confirm inactive | MCL1 inh confirm 54.1
CCOc1ccc(-c2nc3n(c(=O)c2C#N)CCS3)cc1	none
CC(C)N=c1cc2n(-c3ccc(Cl)cc3)c3ccccc3nc-2cc1Nc1ccc(Cl)cc1	MCL1 BIM primary 117.8, BCLXL inh 78.0 | BCLXL inh confirm active | MCL1 inh confirm active
O=C(NCCc1ccc(F)cc1)c1coc(=O)c(Br)c1	none
CCc1ccc(CN(C)C(=O)CC2C(=O)NCCN2Cc2ccoc2)cc1 (stereo not given)	none
Cc1cc(C(=O)N2CC=C(c3ccccc3)CC2)c2ccccc2n1	none
Brc1ccc(C2Nc3cccc4cccc(c34)N2)o1	MCL1 BIM primary 54.5, BCLXL inh 50.8 | BCLXL inh confirm inactive | MCL1 inh confirm inactive
CC12C=CC(=O)C=C1CCC1C2C(O)CC2(C)C1CCC2(O)C(=O)CO (stereo not given)	none (no result: GLD-1 TGE inh, IDE cell inh, MEX-5 binding, MCL1 BIM primary, BCLXL inh)
CCOC(=O)N1CC=C2C(C#N)=C(N)C(C#N)(C#N)[C@H](c3ccc(OCC)c(OCC)c3)[C@H]2C1	none
CN1CC=C2C(C#N)=C(N)C(C#N)(C#N)[C@H](c3ccoc3)[C@H]2C1	GLD-1 TGE inh 99.2, MEX-5 binding -66.0, MCL1 BIM primary 175.3, BCLXL inh 146.3 | BCLXL inh confirm 110.9 | MCL1 inh confirm active
O=C(CSc1nc(C2CC2)nc2ccccc12)N1c2ccccc2Sc2ccc(C(F)(F)F)cc21	MCL1 BIM primary 47.0 | BCLXL inh confirm inactive | MCL1 inh confirm inactive
COc1ccc(CC(=O)Nc2cccc(C(=O)Nc3cccc(C)c3)c2)cc1	MCL1 BIM primary 118 (no result: IDE cell activ) | BCLXL inh confirm inactive | MCL1 inh confirm inactive
O=C(CSc1nnc(COc2ccc(Cl)cc2Cl)o1)Nc1ccccn1	none
O=C(c1ccco1)N1CCN(Cc2nc3ccccc3[nH]2)CC1	none (no result: MEX-5 binding, MCL1 BIM primary, BCLXL inh)
N#CC1C(=N)Cc2ccccc2-c2ccccc21 (stereo not given)	none (no result: GLD-1 TGE inh, IDE cell inh, MEX-5 binding, MCL1 BIM primary, BCLXL inh)
